Values joined by “and” are separate entries in the source; they are usually repeats but may differ in a detail not shown here. Equal entries are not always repeated. Active and inactive are the calls of the source. The calls were made as follows: active = hit-call score of the fitted dose curve at least 0.9, where 1 is the maximum; inactive = score below 0.9.
Test: BSK_4H_SRB: Viability Assessment in the BioMAP Diversity Plus: 4H Assay (AID 2283027);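 as to AC50: curves fitted both ways versus DMSO so AC50 may be loss or gain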
Settings: primary human endothelial cells (HUVEC)
Experimental: BSK_4H is a cell-based, multiplexed-readout assay that uses umbilical vein endothelium, a human vascular primary cell, with measurements taken at 24 hours after chemical dosing in a 96-well plate.BSK_4H_SRB is an assay component measured in the BSK_4H assay. It measures […] related to cell death using Sulforhodamine staining technology.Data from the assay component BSK_4H_SRB was analyzed into 1 assay endpoint. This assay endpoint, BSK_4H_SRB, was analyzed with bidirectional fitting relative to DMSO as the negative control and baseline of activity. Using a type of viability reporter, gain or loss-of-signal activity can be used to understand changes in the signaling. Furthermore, this assay endpoint can be referred to as a primary readout, because this assay has produced multiple assay endpoints where this one serves a signaling function. To generalize the intended target to other relatable targets, this assay endpoint is annotated to the cell morphology intended target family, where the subfamily is cell conformation.
The levels of cell surface (or secreted, indicated by the prefix "s") biomarker endpoints were measured by ELISA. Overt cytotoxicity to cells in confluent adherent cultures (all systems other than the BT system) was assessed by measuring total protein levels using sulforhodamine B (SRB) staining in parallel cultures at the time of biomarker measurements, indicated as SRB endpoints. For proliferation assays for adherent cell types, individual cell types are cultured at sub-confluence and relative cell numbers quantified by SRB staining at time points optimized for each system (48 h: 3C and CASM3C systems; 72 h: BT and HDF3CGF systems; 96 h: SAg system). SRB was performed by staining cells with 0.1% SRB after fixation with 10% TCA and reading wells at 560 nm.Viability and proliferation of PBMC (T cells) was quantified by Alamar Blue reduction for the SAg and BT systems. For PBMC viability (referred to as PBMC Cytotoxicity within the assay endpoint names), cells were plated (75,000/well in a 96-well plate) and then chemical samples added for 1 h before addition of activators, SEB and TSST-1 (20 ng/mL final concentration each). Cells were incubated for 90 h. Then, Alamar Blue (20 uL/well) (Invitrogen, Cat DAL1100) was added for 6 h, and the plates were read with a fluorescence microplate reader at 546/580 nm (excitation/emission). For PBMC proliferation, cells were plated and activated as above but incubated for only 16 h prior to addition of Alamar Blue. Plates were read after 6 h.

| Compound | outcome | AC50 |
| --- | --- | --- |
| CCOP(=S)(OCC)Oc1ccc2c(C)c(Cl)c(=O)oc2c1 | inactive |  |
| CC1(C(=O)Nc2ccc(O)c(Cl)c2Cl)CCCCC1 | inactive |  |
| COc1ccc(C(=CC(=O)N2CCOCC2)c2ccc(Cl)cc2)cc1OC | inactive |  |
| CSc1nnc(C(C)(C)C)c(=O)n1N | inactive |  |
| CON=C(C(=O)OC)c1ccccc1CON=C(C)c1cccc(C(F)(F)F)c1 |  | 5.67 µM (active) |
| O=C(O)c1cc(Oc2ccc(C(F)(F)F)cc2Cl)ccc1[N+](=O)[O-] | inactive |  |
| CCCCN(CC)c1c([N+](=O)[O-])cc(C(F)(F)F)cc1[N+](=O)[O-] | inactive |  |
| CCC(=O)Nc1ccc(Cl)c(Cl)c1 | inactive |  |
| CCc1cccc(CC)c1N(COC)C(=O)CCl |  | 14.8 µM (active) |
| COP(=O)(OC)SCn1c(=O)oc2cc(Cl)cnc21 | inactive |  |
| CC(C)N(C(=O)SCC(Cl)=C(Cl)Cl)C(C)C |  | 33.4 µM (active) |
| CCCCSP(=O)(SCCCC)SCCCC |  | 20 µM (active) |
| N#CSCSC#N |  | 10.2 µM (active) |
| CC[C@H](C)[C@H]1O[C@]2(C=C[C@@H]1C)C[C@@H]1C[C@@H](C/C=C(\C)[C@@H](O[C@H]3C[C@H](OC)[C@@H](O[C@H]4C[C@H](OC)[C@@H](NC)[C@H](C)O4)[C@H](C)O3)[C@@H](C)/C=C/C=C3\CO[C@@H]4[C@H](O)C(C)=C[C@@H](C(=O)O1)[C@]34O)O2 |  | 5.17 µM (active) |
| C[Si](Cn1cncn1)(c1ccc(F)cc1)c1ccc(F)cc1 | inactive |  |
| Nc1c(Cl)cc([N+](=O)[O-])cc1Cl | inactive |  |
| CCCSP(=O)(OCC)SCCC | inactive |  |
| CCNc1nc(Cl)nc(NC(C)(C)C#N)n1 | inactive |  |
| Cc1ccn2nc(S(=O)(=O)Nc3c(F)cccc3F)nc2n1 |  | 0.229 µM (active) |
| CCCOCC(=Nc1ccc(Cl)cc1C(F)(F)F)n1ccnc1 |  | 29 µM (active) |

| Compound | outcome | AC50 |
| --- | --- | --- |
| CN1COCN(Cc2cnc(Cl)s2)C1=N[N+](=O)[O-] | inactive |  |
| CSC1=N[C@@](C)(c2ccccc2)C(=O)N1Nc1ccccc1 |  | 2.88 µM (active) |
| CN(C)NC(=O)CCC(=O)O | inactive |  |
| CNC(=O)ON=C(SC)C(=O)N(C)C | inactive |  |
| CC1=NNC(=O)N(/N=C/c2cccnc2)C1 | inactive |  |
| CC(C)=CC1C(C(=O)OCN2C(=O)C3=C(CCCC3)C2=O)C1(C)C (stereo not given) | inactive |  |
| CC(C1CC1)C(O)(Cn1cncn1)c1ccc(Cl)cc1 (stereo not given) | inactive |  |
| CC(C)[C@H](C(=O)O[C@H](C#N)c1cccc(Oc2ccccc2)c1)c1ccc(Cl)cc1 | inactive |  |
| COP(=O)(NC(C)=O)SC (stereo not given) | inactive |  |
| C#CCC1=C(C)C(OC(=O)C2C(C=C(C)C)C2(C)C)CC1=O (stereo not given) |  | 33.8 µM (active) |
| Nc1nc(N)nc(NC2CC2)n1 | inactive |  |
| S=C1NCCN1 | inactive |  |
| CCOP(=S)(OCC)OC(Cl)C(Cl)(Cl)Cl (stereo not given) |  | 12.4 µM (active) |
| CCC(=NOC/C=C/Cl)C1=C(O)CC(C2CCOCC2)CC1=O (stereo not given) | inactive |  |
| CCOC(=O)CC(SP(=O)(OC)OC)C(=O)OCC (stereo not given) | inactive |  |
| C=C(C)[C@H]1Cc2c(ccc3c2O[C@@H]2COc4cc(OC)c(OC)cc4[C@@H]2C3=O)O1 |  | 3.9 µM (active) |
| O=c1ccc(=O)[nH][nH]1 | inactive |  |
| CCOP(=S)(Oc1cnc(C(C)(C)C)nc1)OC(C)C (stereo not given) |  | 34.1 µM (active) |
| O=[N+]([O-])c1cc(C(F)(F)F)c(Cl)c([N+](=O)[O-])c1Nc1ncc(C(F)(F)F)cc1Cl |  | 1 µM (active) and 2.39 µM (active) |
| CNC(=O)Oc1cccc2c1OC(C)(C)O2 | inactive |  |

— PubChem BioAssay (EPA / NIEHS)
